Data from the supplement of paper PMC5662767.
Where a name gives a salt, the structure may show the parent alone.

Tested on: Drosophila S2 cl14 SmoIP sensor cells
Assay: normalized SmoIP GFP fluorescence (untreated unstimulated = 0%, untreated Hh-stimulated = 100%); higher = more Smo activation sensor fluorescence
Details: compound concentration: 2 uM, 24 h
[1] = stimulation: Hh conditioned medium (+Hh)
[2] = stimulation: mock conditioned medium (-Hh)
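Further: flow cytometry read-out as median GFP intensity of gated cells, compounds added 30 min before Hh-conditioned or mock medium, mock-treated cells serving as unstimulated baseline.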

SMILES	normalized SmoIP GFP fluorescence [1] [%]	normalized SmoIP GFP fluorescence [2] [%]
CC(C)C(=O)Oc1ccc(CO)cc1[C@H](CCN(C(C)C)C(C)C)c1ccccc1 [Fesoterodine-fumarate-Toviaz]	110	-4.53
COC(=O)N1CCN(Cc2cccc(NC(=O)Nc3ccc(C)nc3)c2F)CC1	125	-11.4
CNCC[C@@H](Oc1ccccc1C)c1ccccc1 [atomoxetine-hydrochloride]	104	-0.264
O=C(NS(=O)(=O)c1ccc(Br)s1)c1ccc(Cl)cc1Cl [tasisulam]	104	-4.01
Cc1ccc(-c2c(-c3nn(C)c4ncnc(N5CC[C@H](N6CCCCC6)C5)c34)cnn2C)cc1	114	-2.71
CC(C)C[C@H](NC(=O)CNC(=O)c1cc(Cl)ccc1Cl)B1OC(=O)C(CC(=O)O)(CC(=O)O)O1	157	31
CCC1=C(C)CN(C(=O)NCCc2ccc(S(=O)(=O)NC(=O)N[C@H]3CC[C@H](C)CC3)cc2)C1=O [Glimepiride]	94.8	3.18
CCC[C@H](NC(=O)[C@@H]1[C@H]2CCC[C@H]2CN1C(=O)[C@@H](NC(=O)[C@@H](NC(=O)c1cnccn1)C1CCCCC1)C(C)(C)C)C(=O)C(=O)NC1CC1 [Telaprevir(VX-950)]	120	1.03
CCN(CC)CCCC(C)Nc1nc(C)cc(Nc2ccc3nc(C)cc(N)c3c2)n1 (configuration not stated)	112	-4.53
CC(C)(CO)c1cc2cc(NC(=O)C3(c4ccc5c(c4)OC(F)(F)O5)CC3)c(F)cc2n1C[C@@H](O)CO	104	-3.39
C[C@H](Nc1ncnc2nc[nH]c12)c1cc2cccc(Cl)c2c(=O)n1-c1ccccc1	98	-4.24
